Source: PubChem
Shown are actives, neighbours in structure and some others; about 8.1% of the full set was active somewhere.
PINK1 modulator: changes PINK1 expression | PINK1 immunofluorescence, high-content cytometry, 24 h | Potency, µM (doses to about 76.6 µM), actives largely listed as activators | 410,000 tested, 0.2% active; active = well fitted activation curve with a large enough effect; inconclusive = small, poorly fitted or top-dose-only effect; cell line not stated here; note: nearly all actives have a fitted effect of over 65% in size
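Cells are seeded, rested 12 hours, then given compound at five concentrations or DMSO for 24 hours. After fixation, blocking and antibody staining, PINK1 amount and mitochondrial localization are scored; CCCP serves as control.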
Sfp inh: Sfp phosphopantetheinyl transferase inhibition; Biochemical Sfp PPTase activity, qHTS; 310,000 tested, 3.5% active; Potency, µM, usual class: inhibitors;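 note: the enzyme is Sfp with the accession as filed and its product quenches rhodamine fluorescence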
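Compounds were incubated with enzyme (final 15 nM) for 15 min at room temperature before substrate addition started the reaction. Fluorescence at 525 nm excitation, 598 nm emission was recorded immediately and after 30 minutes.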
Gal4-VP16 FLuc: Gal4-VP16 reporter inhibition counter-screen; AID 2546; 310,000 tested, 3.5% active; Drosophila S2 Gal4-VP16 UAS-luciferase, luminescence, 20 h; Potency, µM (highest dose often 53.6 µM), usual class: inhibitors;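 note: Gal4-VP16 expression switched on by copper sulfate through the metallothionein promoter; nearly all actives have a fitted effect of over 50% in size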
RORg inh: inhibitors of mouse ROR gamma transcriptional activity | Drosophila S2 Gal4-RORgamma UAS-luciferase reporter, 20 h | 310,000 tested, 5.4% active | P51450 | Potency, µM (series often up to 53.6 µM), most hits filed as inhibitors; note: nearly all actives have a fitted effect of over 60% in size
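Schneider cells (Drosophila), stable Gal4 DBD–ROR gamma + UAS-luc; 1 hr cmpd preincubation; Cu2+ induction 700 uM final; 20 hr ambient; luminescence.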
Epigenetic reg: regulators of epigenetic silencing causing reporter derepression in mouse cells | murine LDR cells, GFP reporter derepression, 30 h | Potency, µM (top dose mostly 53.9 µM), most hits filed as activators | 280,000 tested, 0.2% active; note: nearly all actives have a fitted effect of over 60% in size
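Readout is the number of GFP-expressing murine LDR cells, counted by cytometry following washing. Cells were treated with compound for 30 h at 37 C; the stably integrated CMV-GFP locus is normally silent.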
ClpP mod: qHTS Assay for Activators of ClpP. ATP-dependent Clp protease proteolytic subunit (Bacillus subtilis (strain 168)), P80244. purified B. subtilis ClpP, FRET peptide cleavage, 20 min. Potency, µM (top dose mostly 57.5 µM). 340,000 tested, 1.9% active. AID 651965, 2013; active = well fitted falling curve with a large enough effect; inconclusive = small, poorly fitted or top-dose-only effect; inactive = no such curve, though single readings can be large or run the other way; note: the source files actives as falling curves though it sought activators and does not explain the sign; nearly all actives have a fitted effect of over 65% in size
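Purified B. subtilis ClpP, 10 microg/mL final in Tris/HCl pH8 with KCl, BSA, glycerol and Tween-20, cleaved an Abz/nitrotyrosine-quenched decapeptide. Fluorescence (ex 320, em 430) was read at 0 and 20 min at room temperature. Delta was normalized to 5.8 microM ADEP and DMSO/no-enzyme controls.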
Numbers stand for hits; n = inactive; u = inconclusive; x = not tested or not shown; ! = not confirmed by another sample; [ ] = remark or other dose. Unless noted, calls come from the whole dose curve; as a rule, active = well fitted curve in the direction sought with a large enough effect; inconclusive = small, poorly fitted or top-dose-only effect, or another doubt; inactive = no such curve, though single readings can be large; an effect the other way counts as inactive or inconclusive.

SMILES | PINK1 modulator | Sfp inh | Gal4-VP16 FLuc | RORg inh | Epigenetic reg | ClpP mod
CCN(CC)CCN(Cc1cc2cc(C)cc(C)c2[nH]c1=O)C(=S)NCc1ccco1 | n | n | u | n | n | n
CCN1CCN(Cc2ccc(NC(=O)c3ccc(C)c(NC(=O)c4cc(-c5ccc(Br)cc5)n[nH]4)c3)cc2C(F)(F)F)CC1 | n | 79µM | u | u | n | u
CCOc1ccc(C2CC(=O)c3c([nH]c(C(=O)OCC4CCCCC4)c3C)C2)cc1 (centres undefined) | n | x | x | x | n | n
C=CCn1cc(C(=O)OC)c(=O)c2cc(S(=O)(=O)N(CC)CC)ccc21 | x | n | u | n | n | n
CCNc1nc2[nH]c(=O)c3c(c2s1)OC(N)=C(C#N)C3c1ccc(C)cc1 (centres undefined) | n | 45µM | n | n | n | n
O=C1CNC(=S)N1CCc1ccc(O)c(O)c1 | n | 44.7µM | n | n | n | x
CCOC(=O)C1CCCN(C(=O)/C=C/c2cccc([N+](=O)[O-])c2)C1 (centres undefined) | n | n | n | n | n | 25µM
NC(=S)N/N=C/c1ccccc1OCCSc1ccc(Cl)cc1 | n | n | 28µM | u | n | n
C=CCN1C(=O)C(Cc2ccc(F)cc2)S/C1=N/N=C/c1ccco1 (centres undefined) | n | n | n | n | n | n
CNc1ccccc1C(=O)OC(C)C(=O)Nc1ccc(S(=O)(=O)N2CCCC2)cc1 (centres undefined) | n | n | n | n | x | 28µM
Cn1c(=O)n(C)c2cc(S(=O)(=O)N3CCOCC3)ccc21 | n | n | n | n | n | n
Cc1cccc(C(=O)Nc2ccc(OCc3cc(=O)n4ccc(C)cc4n3)cc2)c1 | n | x | x | x | n | n
CCOc1ccc(CCNS(=O)(=O)c2cc(Br)cc3c2N(C(C)=O)CC3)cc1OCC | n | x | x | x | n | n
Cc1ccccc1OCc1nc2ccccc2n1C | n | n | u | 20µM | x | n
CCOC(=O)C1CCCN(C(=S)NC(=O)/C=C/c2ccc(F)cc2)C1 (centres undefined) | n | n | 7.1µM | 10µM | x | n
COC(=O)c1sccc1NC(=O)/C=C/c1ccc(Cl)cc1Cl | n | n | u | n | n | n
CCN1CCN(Cc2ccc(NC(=O)c3cc(NC(=O)c4cncc(-c5ccc(C#N)cc5)c4)cc(OC)c3)cc2C(F)(F)F)CC1 | n | u | 3.5µM | 2.8µM | n | u
COc1ccc(C(=O)C(OC(=O)CNC(=O)c2ccco2)c2ccccc2)cc1 (centres undefined) | n | 79.4µM | n | n | n | n
COc1ccc(OC)c(C2CC(=O)N3CN(c4cccc(Cl)c4)CSC3=C2C#N)c1 (centres undefined) | n | 10µM | u | u | n | n
COc1ccc(CN(CC2CCC(C(=O)O)CC2)C(=S)Nc2cc(Cl)ccc2OC)cc1 (centres undefined) | n | 39.8µM | n | u | n | n
CN=c1scc(C)n1/N=C/c1cc(Br)c(O)c(OC)c1 | n | n | n | n | n | n
O=[N+]([O-])c1cccnc1N1CCC(c2cc(-c3ccc(Cl)cc3Cl)n[nH]2)CC1 | n | n | u | n | n | n
C=CCOc1c(Cl)cc(CNc2ccc(N(C)C)cc2)cc1OC | u | 3.5µM | n | n | n | n
CCN(CC)CCN(Cc1cc2cc3c(cc2[nH]c1=O)OCO3)C(=S)NCc1ccco1 | n | u | n | n | n | n
O=C(C1=C(O)C(=O)N(c2nccs2)C1c1ccccc1)c1cc2ccccc2o1 (centres undefined) | n | 5µM | n | n | n | x
SMILES | PINK1 modulator | Sfp inh | Gal4-VP16 FLuc | RORg inh | Epigenetic reg | ClpP mod
Cc1cccc(-c2nc3scc(CCNS(=O)(=O)c4ccc(F)c(C(F)(F)F)c4)n3n2)c1 | n | x | x | x | n | n
CN(C)S(=O)(=O)N1CCC(n2cnc3cccnc32)CC1 | n | x | x | x | n | n
CNC(=O)c1nnsc1S(=O)c1ccc(Cl)cc1 (centres undefined) | n | 13µM | 5µM | 1.3µM | n | x
CCCCC(=O)NC(c1cccs1)c1cc(Cl)c2cccnc2c1O (centres undefined) | n | n | 3.55µM | 2.51µM | u | n
O=C(Cc1ccccc1)N/N=C/c1ccccc1OCc1ccc(Cl)cc1 | n | n | n | n | n | n
Cc1cc(NCc2ccccn2)n2ncc(-c3ccccc3)c2n1 | n | n | 0.32µM | 0.089µM | u | x
Cc1ccc(C)c(NC(=O)CCC(=O)N/N=C/c2cc([N+](=O)[O-])ccc2O)c1 | n | n | u | 5.6µM | n | x
CCOC(=O)c1oc2nc(C(C)C)c3c(c2c1N)CC(C)(C)OC3 | n | n | n | n | n | u
CC1N=C2c3ccccc3N=C(SCC(=O)NCc3ccc(Cl)cc3)N2C1=O (centres undefined) | n | x | x | x | n | n
COc1ccc(-c2sc3ccc(OC)cc3c2-c2ccc(OCCN3CCOCC3)cc2)cc1 | n | x | x | x | x | 16µM
Cc1ccc(C)c(N2CCN(C(=O)Nc3cn(CC(C)C)c(=O)c4ccccc34)CC2)c1 | n | x | x | x | n | n
CCOC(=O)c1cccc(NC(=O)CSc2nc3cc4ccccc4cc3[nH]2)c1 | n | x | x | x | n | n
COc1cc(OC)c(C(=O)OCCCOC(=O)c2cc(OC)c(OC)cc2OC)cc1OC | n | u | 10µM | 7.9µM | x | n
CCNC1=C(Cl)C(=O)c2ccccc2C1=O | n | n | n | u | n | n
O=C(CN1C(=O)COc2ccc(S(=O)(=O)N3CCOCC3)cc21)Nc1ccc(F)c(Cl)c1 | n | x | x | x | n | n
COc1ccccc1NC(=S)NCc1ccc2c(c1)cc(C)n2C | n | n | u | 5.6µM | n | x
COc1ccc(C2NC(=O)c3sc(=S)n(-c4ccccc4)c3N2)cc1 (centres undefined) | n | 50.1µM | n | n | n | n
Cc1ccc2nc(-c3ccccn3)cc(C(=O)NCCc3ccc(F)cc3)c2c1 | n | n | n | 10µM | x | n
Cc1nc2ccn(Cc3cccs3)c(=O)c2cc1C(=O)NCc1ccccc1 | n | x | x | x | n | n
Cc1ccccc1-n1c(-c2ccoc2C)n[nH]c1=S | n | n | u | 10µM | n | n
O=C(CNC(=O)c1ccccc1)N/N=C/c1ccc([N+](=O)[O-])o1 | n | n | 18µM | n | n | n
c1ccc2[nH]c(-c3ccnc4ccccc34)nc2c1 | n | 79µM! | n | n | n | 16µM!
Cc1cc(C)n2nc(SCc3ncc(-c4ccccc4)o3)nc2n1 | n | n | n | n | n | u
COc1ccc2[nH]c(=O)c(CNc3ccccc3C)cc2c1 | n | 22.4µM | n | u | n | x
CCOc1ccc(OCC)c(NC(=O)CN2CCN(CC)CC2)c1 | n | n | n | n | n | n
CCc1ccc(NC(=S)N(CCCN2CCOCC2)Cc2ccccn2)cc1 | n | n | n | n | n | n
C/C(CC(=O)Nc1cc(C)ccn1)=N\NC(=O)c1ccccc1C | n | n | u | 8.9µM | n | x
C/C(N)=C(/C#N)C(=O)CSc1nc2ccccc2c(=O)n1Cc1ccc(C)cc1 | n | u | 3.98µM | 2.51µM | n | x
CCOc1ccccc1NC(=O)c1c(NC(=O)C(C)Oc2ccc(Cl)cc2)sc2c1CCCCC2 (centres undefined) | n | x | x | x | n | n
